Screens as filed in PubChem.
D2 ag-1 – HTS Assay for Allosteric Agonists of the Human D2 Dopamine Receptor: Primary Screen for Agonists. D(2) dopamine receptor (Homo sapiens), P14416. activation, % at 2 µM. AID 485358, 2010. 340,000 compounds, 0.53% hits. HEK293 T-REx D2 cells, calcium flux agonist mode;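 active = activation over 3 SD above normal in the single-dose calcium agonist read, cut at about 30% in these data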
Target sequence (P14416 whole entry, looked up): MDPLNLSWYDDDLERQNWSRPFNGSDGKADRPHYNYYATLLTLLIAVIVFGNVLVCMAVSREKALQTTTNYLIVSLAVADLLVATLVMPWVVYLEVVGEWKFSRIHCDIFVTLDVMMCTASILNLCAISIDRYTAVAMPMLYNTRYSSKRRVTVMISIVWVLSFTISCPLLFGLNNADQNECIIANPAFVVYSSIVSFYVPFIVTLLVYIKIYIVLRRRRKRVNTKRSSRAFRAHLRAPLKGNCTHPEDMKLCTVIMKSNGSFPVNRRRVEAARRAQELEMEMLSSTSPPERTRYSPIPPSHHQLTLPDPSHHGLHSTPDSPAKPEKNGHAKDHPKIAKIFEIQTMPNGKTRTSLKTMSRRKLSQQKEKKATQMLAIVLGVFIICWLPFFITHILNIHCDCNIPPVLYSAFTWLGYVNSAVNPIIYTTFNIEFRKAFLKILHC
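Agonism is scored from calcium flux in a force-coupled, inducible HEK293 cell line expressing D2, read kinetically for 180 s after compound addition against dopamine controls.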
D2 PAM-1 – HTS Assay for Positive Allosteric Modulators of the Human D2 Dopamine Receptor: Primary Screen for Potentiators; D(2) dopamine receptor (Homo sapiens), P14416; HEK293 T-REx D2, calcium flux, EC20 dopamine potentiation; potentiation, % at 10 µM; 340,000 compounds, 0.34% hits;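 active = potentiation over 3 SD above the plate norm, cut at about 30% in these data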
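Tetracycline-induced Hek293 Trex D2 cells, force-coupled to calcium, loaded with no-wash calcium dye. Compound added with 180 s kinetic read for agonism, then EC20 dopamine and a further 180 s read for potentiation.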
D2 ag-2 – Beta-Arrestin HTS for Positive Allosteric Modulators of the Human D2 Dopamine Receptor: Agonists | AID 624465, 2012 | 360,000 compounds, 0.084% hits | activation, % (test concentration not listed) | DiscoveRx PathHunter D2 beta-arrestin, luminescence, 90 min; 100% = 57 uM dopamine signal; in the data active = activation above about 40%; inconclusive = between about 15% and that limit
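DiscoveRx PathHunter D2 beta-arrestin cells (2,100/well) attached overnight, then compound-stimulated 90 min at 37 C in HBSS/10 mM HEPES/0.1% Tween-20 buffer; beta-galactosidase complementation read by luminescence after 1 h at ambient temperature. Dopamine 57 uM final (EC100) as control.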
D2 PAM-2 – Beta-Arrestin HTS for Positive Allosteric Modulators of the Human D2 Dopamine Receptor: Potentiators | AID 624464, 2012 | 360,000 compounds, 0.23% hits | DiscoveRx D2 beta-arrestin cells, luminescence, 90 min; 100% = 57 uM dopamine signal | potentiation, % (no concentration beside the values); in the data active = potentiation above about 50%; inconclusive = mostly about 30% to 49%
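D2 cells co-treated with compound plus 50 nM dopamine (EC20) for 90 min at 37 deg C to detect potentiation. Beta-arrestin recruitment was read as enzyme-fragment luminescence after 1 h at ambient temperature. Full response was set by 57 uM dopamine.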
D2 antag – HTS Assay for Allosteric Antagonists of the Human D2 Dopamine Receptor: Primary Screen for Antagonists. HEK293 TREx D2 cells, calcium flux, dopamine EC80. inhibition, % at 10 µM. 340,000 compounds, 2% hits; in the data active = inhibition above about 30%; inactive = below that, where a call was filed
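HEK293 T-REx D2 cells, tet-induced, calcium dye no-wash. Cpd pintool add, 180 s kinetic, then EC80 DA, 180 s kinetic. Ca flux read.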
Numbers stand for hits. In the library only some 2.4% were active in any assay of this set; here they are far more common.

`O=C(c1ccc2noc(-c3ccccc3)c2c1)N1CCN(c2ccccc2)CC1` gave D2 ag-1 inactive, D2 PAM-1 inactive, D2 ag-2 inconclusive, D2 PAM-2 72 and D2 antag inactive.
For CCOC(=O)c1ccc(Nc2nc3nonc3nc2Nc2cccc(C)c2C)cc1 the results were D2 ag-1 inactive and D2 PAM-1 inactive.
`O=C(NCCc1ccccc1)c1ccc(-c2ccccc2Cl)o1` gave D2 ag-1 inactive, D2 PAM-1 inactive, D2 ag-2 inactive, D2 PAM-2 inactive and D2 antag 30.
Screening COc1ccc(NC(=S)N2CCN(C(=O)c3ccco3)CC2)c(OC)c1 returned D2 ag-1 inactive, D2 PAM-1 inactive, D2 ag-2 inactive, D2 PAM-2 inactive and D2 antag inactive.
`Cc1occc1C(=O)Nc1c(F)cc(F)cc1Br` gave D2 ag-1 inactive, D2 PAM-1 inactive, D2 ag-2 inactive, D2 PAM-2 inactive and D2 antag 34.
For O=C(Oc1ccc(Cl)c2cccnc12)N1CCCCC1 the results were D2 ag-1 inactive, D2 PAM-1 inactive, D2 ag-2 inactive, D2 PAM-2 inactive and D2 antag inactive.
For Cc1ccc(NC(=O)Cn2nnc(-c3nc(-c4ccncc4)no3)c2N)c(C)c1 the results were D2 ag-1 inactive and D2 PAM-1 inactive.
`C/C=C(\C)C(=O)Nc1cccc(C2=NOC3(C2)C[C@H](C(N)=O)N(C(=O)c2cc([N+](=O)[O-])cc([N+](=O)[O-])c2)C3)c1` (stereo partly specified) gave D2 ag-1 inactive, D2 PAM-1 inactive, D2 ag-2 inactive, D2 PAM-2 71 and D2 antag inactive.
CCc1cccc(C)c1NC(=O)c1cc(S(=O)(=O)NCc2ccccc2Cl)ccc1F was read as D2 ag-1 inactive and D2 PAM-1 inactive.
`CN(C)C=Nc1c(Br)cc(Br)c2nonc12` gave D2 ag-1 63, D2 PAM-1 inactive, D2 ag-2 inactive, D2 PAM-2 inactive and D2 antag inactive.
Screening O=C(CCCN1CCC(O)(c2ccc(Br)cc2)CC1)c1ccc(F)cc1 returned D2 ag-1 inactive, D2 PAM-1 inactive, D2 ag-2 inactive, D2 PAM-2 inactive and D2 antag 78.5.
COc1ccc(NC(=O)CCNS(=O)(=O)c2ccc3c(c2)CCN3C(=O)C2CC2)cc1Cl was read as D2 ag-1 inactive and D2 PAM-1 inactive.
For CCc1ccc(CNc2ccc(N3CCN(C(C)=O)CC3)cc2)cc1 the results were D2 ag-1 inactive, D2 PAM-1 inactive, D2 ag-2 inactive, D2 PAM-2 81 and D2 antag inactive.
For Clc1ccc(-c2ccc(CN3CCCCC3)o2)cc1 the results were D2 ag-1 inactive, D2 PAM-1 inactive, D2 ag-2 inactive, D2 PAM-2 inactive and D2 antag 78.
`CCCS(=O)(=O)NC(=O)C1(C)CCCN(C(=O)C(C)(C)Oc2ccc(Cl)cc2)C1` (stereo unspecified) gave D2 ag-2 inactive and D2 PAM-2 inactive.
`CCc1ccc(-n2c(=O)c3c4c(sc3n(CC(=O)c3ccc(F)cc3)c2=O)CCC4)cc1` gave D2 ag-1 inactive and D2 PAM-1 inactive.
Screening CCOC(=O)N1CCN(CCC(=O)Nc2ccc(OC)cc2OC)CC1 returned D2 ag-1 34, D2 PAM-1 inactive, D2 ag-2 inactive, D2 PAM-2 inactive and D2 antag 36.
`CC(Oc1ccc2c3c(c(=O)oc2c1)CCC3)C(=O)NCc1cccnc1` (stereo unspecified) gave D2 ag-1 inactive, D2 PAM-1 inactive, D2 ag-2 inactive, D2 PAM-2 inactive and D2 antag inactive.
`O=C(NCCCN1CCCC1)c1ccc(CS(=O)(=O)c2ccc(Br)cc2)o1` gave D2 ag-1 inactive, D2 PAM-1 inactive, D2 ag-2 inactive, D2 PAM-2 inactive and D2 antag inactive.
